Here are results for 10 molecules from PubChem BioAssay (NCI).

Molecules are shown by their SMILES. The panel holds about 79,000 compounds, 15% with a hit somewhere; the sample as a whole holds those more often. Values without a mark were called inactive. Activity calls are given as the source filed them. Rule as the data show it: active = growth inhibition above about 70%; inactive = the rest.

Experiment [1] is described as follows: NCI Yeast Anticancer Drug Screen. Data for the rad50 strain (AID 155).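 Also: 0% = growth of vehicle-only cultures of the same strain.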 Particulars: S. cerevisiae rad50 strain growth inhibition, active compounds read high. Summed up: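 Inhibition values express reduced yeast growth in compound-treated cultures relative to vehicle-treated controls.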
Experiment [2] can be described thus: NCI Yeast Anticancer Drug Screen. Data for the mec2-1 strain (AID 157). The conditions noted are these: S. cerevisiae mec2-1 strain, active compounds read high. Put shortly:
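Test agents were screened against the mec2-1 yeast strain, with defined DNA repair or cell cycle alteration. Growth was scored as inhibition against vehicle-only controls.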

Experiment [3] is described as follows: NCI Yeast Anticancer Drug Screen. Data for the sgs1 mgt1 strain (AID 161).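 Also: 0% = growth of cultures given vehicle only.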 Particulars: S. cerevisiae sgs1 mgt1 strain, active compounds read high. Summed up: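 Test agents were incubated with a DNA-repair-mutant yeast strain. Growth was then read and compared against vehicle-treated controls.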
Experiment [4] in a line: NCI Yeast Anticancer Drug Screen. Data for the cln2 rad14 strain (AID 165).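 Also: 0% = growth equal to vehicle treated cultures.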 The conditions noted are these: S. cerevisiae cln2 rad14 strain, active compounds read high. Summed up:
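Growth of compound-exposed yeast (cln2 rad14 genotype) measured and expressed as inhibition relative to vehicle.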

The nature of experiment [5]: NCI Yeast Anticancer Drug Screen. Data for the bub3 strain (AID 167). The conditions noted are these: S. cerevisiae bub3 mutant strain, active compounds read high. Summed up:
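Steps: expose the mutant yeast strain to compound; grow alongside vehicle-treated cultures; measure growth; express inhibition against the vehicle cultures.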

A short description of experiment [6]: NCI Yeast Anticancer Drug Screen. Data for the mlh1 rad18 strain (AID 175). Particulars: S. cerevisiae mlh1 rad18 strain growth inhibition, active compounds read high. Put shortly:
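In this whole-cell yeast screen, a strain with altered DNA damage repair is challenged with compound, and its growth is measured against matched vehicle-treated controls.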

Where [7] appears, read: at 5.0 µM (retest, dose inferred, filed as 0.5).
Setting [8] is: at 50.0 µM (retest, dose inferred, filed as 5.0).

Take `Clc1ccc([I+]c2cccs2)cc1`: the growth inhibition in experiment [1] (setting [7]) was 37%; in experiment [1] (setting [8]), 97% (active); in experiment [1] (at 50.0 µM) it was 98% (active); in experiment [2] (setting [7]), 51%; in experiment [2] (setting [8]), 99% (active); in experiment [2] (at 50.0 µM), 98.7% (active). In addition, the growth inhibition in experiment [3] (setting [7]) was 45%; in experiment [3] (setting [8]), 98% (active); in experiment [3] (at 50.0 µM), 8.95%; in experiment [4] (setting [7]), 33%; in experiment [4] (setting [8]), 97% (active); in experiment [4] (at 50.0 µM) it was 97.7% (active). For the same molecule, the growth inhibition in experiment [5] (setting [7]) is 66%; in experiment [5] (setting [8]), 97% (active); in experiment [5] (at 50.0 µM), 98% (active); in experiment [6] (setting [7]), 72% (active); in experiment [6] (setting [8]), 98% (active); in experiment [6] (at 50.0 µM), 99% (active).
With `O=c1[nH]c(=O)c2n[nH]nc2[nH]1`, the growth inhibition in experiment [1] (setting [7]) was 6%; in experiment [1] (setting [8]), 3%; in experiment [1] (at 50.0 µM), 0.45%; in experiment [2] (setting [7]), -1%; in experiment [2] (setting [8]) it was 5%; in experiment [2] (at 50.0 µM), -4.95%. The growth inhibition was 1% in experiment [3] (setting [7]); 9% in experiment [3] (setting [8]); 33.4% in experiment [3] (at 50.0 µM); 9% in experiment [4] (setting [7]); 8% in experiment [4] (setting [8]); -42.5% in experiment [4] (at 50.0 µM). The growth inhibition was 3% in experiment [5] (setting [7]); 3% in experiment [5] (setting [8]); 7.7% in experiment [5] (at 50.0 µM); 3% in experiment [6] (setting [7]); 6% in experiment [6] (setting [8]); 24.1% in experiment [6] (at 50.0 µM).
For the molecule `Cc1c(NC(=O)/C(=N/NC(=S)N=N)C2C(=O)CC(C)(C)CC2=O)c(O)c2ccccc2c1O`, the growth inhibition was 14% in experiment [1] (setting [7]); 98% (active) in experiment [1] (setting [8]); 95.3% (active) in experiment [1] (at 50.0 µM); 7% in experiment [2] (setting [7]); 99% (active) in experiment [2] (setting [8]); 81.2% (active) in experiment [2] (at 50.0 µM). Further, the growth inhibition in experiment [3] (setting [7]) is 7%; in experiment [3] (setting [8]) it was 99% (active); in experiment [3] (at 50.0 µM), 84.8% (active); in experiment [4] (setting [7]), -1%; in experiment [4] (setting [8]), 99% (active); in experiment [4] (at 50.0 µM), 47%. Also, the growth inhibition is 16% in experiment [5] (setting [7]); 98% (active) in experiment [5] (setting [8]); 90.9% (active) in experiment [5] (at 50.0 µM); 9% in experiment [6] (setting [7]); 98% (active) in experiment [6] (setting [8]); 93% (active) in experiment [6] (at 50.0 µM).
Take `N#CS/C(Cl)=C(/C(Cl)=C(Cl)Cl)[N+](=O)[O-]`: the growth inhibition was 5% in experiment [1] (setting [7]); 99% (active) in experiment [1] (setting [8]); 84.8% (active) in experiment [1] (at 50.0 µM); 18% in experiment [2] (setting [7]); 99% (active) in experiment [2] (setting [8]); 70.7% (active) in experiment [2] (at 50.0 µM). Besides, the growth inhibition is -3% in experiment [3] (setting [7]); 98% (active) in experiment [3] (setting [8]); 87.4% (active) in experiment [3] (at 50.0 µM); -5% in experiment [4] (setting [7]); 98% (active) in experiment [4] (setting [8]); 48.6% in experiment [4] (at 50.0 µM). Besides, the growth inhibition was -21% in experiment [5] (setting [7]); 99% (active) in experiment [5] (setting [8]); 85.7% (active) in experiment [5] (at 50.0 µM); -15% in experiment [6] (setting [7]); 99% (active) in experiment [6] (setting [8]); 81.2% (active) in experiment [6] (at 50.0 µM).
Consider `O=c1oc(-c2cccc(C(Cl)Cl)c2)ns1`, for which the growth inhibition in experiment [1] (setting [7]) was 7%; in experiment [1] (setting [8]), 99% (active); in experiment [1] (at 50.0 µM), 98.2% (active); in experiment [2] (setting [7]), 5%; in experiment [2] (setting [8]), 100% (active); in experiment [2] (at 50.0 µM), 99.1% (active). Besides, the growth inhibition in experiment [3] (setting [7]) is 12%; in experiment [3] (setting [8]), 100% (active); in experiment [3] (at 50.0 µM), 99.2% (active); in experiment [4] (setting [7]) it was 2%; in experiment [4] (setting [8]), 99% (active); in experiment [4] (at 50.0 µM), 69%. Also, the growth inhibition in experiment [5] (setting [7]) is 3%; in experiment [5] (setting [8]) it was 99% (active); in experiment [5] (at 50.0 µM) it was 97.7% (active); in experiment [6] (setting [7]), 13%; in experiment [6] (setting [8]), 99% (active); in experiment [6] (at 50.0 µM), 99.1% (active).
`O=[N+]([O-])CC(O)c1ccccc1Cl` (stereo not given): the growth inhibition in experiment [1] (setting [7]) is 90% (active); in experiment [1] (setting [8]), 98% (active); in experiment [1] (at 50.0 µM), 99.3% (active); in experiment [2] (setting [7]), 5%; in experiment [2] (setting [8]), 99% (active); in experiment [2] (at 50.0 µM), 99.7% (active). Besides, the growth inhibition in experiment [3] (setting [7]) was -15%; in experiment [3] (setting [8]), 99% (active); in experiment [3] (at 50.0 µM) it was 99.5% (active); in experiment [4] (setting [7]) it was -4%; in experiment [4] (setting [8]), 98% (active); in experiment [4] (at 50.0 µM), 98.7% (active). The growth inhibition is 16% in experiment [5] (setting [7]); 98% (active) in experiment [5] (setting [8]); 99.4% (active) in experiment [5] (at 50.0 µM); 30% in experiment [6] (setting [7]); 99% (active) in experiment [6] (setting [8]); 99.2% (active) in experiment [6] (at 50.0 µM).
With `Cc1cc(SCc2ccccc2)cc(C)[o+]1`, the growth inhibition in experiment [1] (setting [7]) was -1%; in experiment [1] (setting [8]), 92% (active); in experiment [1] (at 50.0 µM) it was 17.4%; in experiment [2] (setting [7]), 18%; in experiment [2] (setting [8]) it was 99% (active); in experiment [2] (at 50.0 µM), 44.4%. Moreover, the growth inhibition in experiment [3] (setting [7]) was -20%; in experiment [3] (setting [8]), 88% (active); in experiment [3] (at 50.0 µM), 60.1%; in experiment [4] (setting [7]), -1%; in experiment [4] (setting [8]), 93% (active); in experiment [4] (at 50.0 µM), 55.8%. Further, the growth inhibition in experiment [5] (setting [7]) is -2%; in experiment [5] (setting [8]) it was 96% (active); in experiment [5] (at 50.0 µM) it was 61.5%; in experiment [6] (setting [7]), -6%; in experiment [6] (setting [8]), 96% (active); in experiment [6] (at 50.0 µM), 63.7%.
Consider `COc1ccc2c(c1)[n+]([O-])c(S(=O)(=O)c1ccc(C)cc1)c(N)[n+]2[O-]`, for which the growth inhibition is 4% in experiment [1] (setting [7]); 80% (active) in experiment [1] (setting [8]); 99.2% (active) in experiment [1] (at 50.0 µM); 18% in experiment [2] (setting [7]); 80% (active) in experiment [2] (setting [8]); 98.8% (active) in experiment [2] (at 50.0 µM). Also, the growth inhibition is 35% in experiment [3] (setting [7]); 96% (active) in experiment [3] (setting [8]); 96% (active) in experiment [3] (at 50.0 µM); 16% in experiment [4] (setting [7]); 66% in experiment [4] (setting [8]); 99% (active) in experiment [4] (at 50.0 µM). The growth inhibition is 50% in experiment [5] (setting [7]); 96% (active) in experiment [5] (setting [8]); 99% (active) in experiment [5] (at 50.0 µM); 36% in experiment [6] (setting [7]); 95% (active) in experiment [6] (setting [8]); 99% (active) in experiment [6] (at 50.0 µM).
For the molecule `C1Cc2c3c4c(c5c2C(C1)CCC5)CCCC4CCC3`, the growth inhibition in experiment [1] (setting [7]) is -5%; in experiment [1] (setting [8]) it was 8%; in experiment [1] (at 50.0 µM) it was -11.5%; in experiment [2] (setting [7]) it was 1%; in experiment [2] (setting [8]), 17%; in experiment [2] (at 50.0 µM), 10.3%. Besides, the growth inhibition in experiment [3] (setting [7]) is -1%; in experiment [3] (setting [8]), 13%; in experiment [3] (at 50.0 µM), 0%; in experiment [4] (setting [7]) it was 3%; in experiment [4] (setting [8]), -1%; in experiment [4] (at 50.0 µM), 34.2%. Further, the growth inhibition was 15% in experiment [5] (setting [7]); 8% in experiment [5] (setting [8]); -0.85% in experiment [5] (at 50.0 µM); -1% in experiment [6] (setting [7]); 10% in experiment [6] (setting [8]); -2.25% in experiment [6] (at 50.0 µM).
For `Oc1ccc2c(c1)Cc1cc(Br)ccc1-2`, the growth inhibition was 3% in experiment [1] (setting [7]); 99% (active) in experiment [1] (setting [8]); 98.5% (active) in experiment [1] (at 50.0 µM); -6% in experiment [2] (setting [7]); 99% (active) in experiment [2] (setting [8]); 98.9% (active) in experiment [2] (at 50.0 µM). For the same molecule, the growth inhibition in experiment [3] (setting [7]) was 7%; in experiment [3] (setting [8]), 80% (active); in experiment [3] (at 50.0 µM), 98.6% (active); in experiment [4] (setting [7]) it was -5%; in experiment [4] (setting [8]), 99% (active); in experiment [4] (at 50.0 µM) it was 97.8% (active). For the same molecule, the growth inhibition in experiment [5] (setting [7]) is 24%; in experiment [5] (setting [8]), 99% (active); in experiment [5] (at 50.0 µM), 98.5% (active); in experiment [6] (setting [7]) it was -11%; in experiment [6] (setting [8]) it was 99% (active); in experiment [6] (at 50.0 µM), 98.2% (active).
